Measured values from PubChem BioAssay AID2501 (Southern Research Specialized Biocontainment Screening …, 2010).
Among all 2,200 compounds or so, about 1,200 (55%) were called active. The set was probably picked from earlier hits. The list shows a part of the results. A number with no mark means an inactive call. The limit is not given here; nearly all actives have IC50 up to about 92 µM.

assay: counter assay for TAg ATPase ADP read-out – biochemical, ADP-Hunter, fluorescence, counter-screen (AID 2501); settings: series mostly up to 100 µM;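 also: purified T antigen ATPase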;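 as to inhibition: 0% = enzyme with vehicle and 100% = reference inhibitor wells; higher means more inhibition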

Row | SMILES | IC50 | inhibition
1 | O=C(O)[C@H]1CCCC[C@H]1C(=O)Nc1ccc(Nc2ccccc2)cc1 | 3.86 µM (active) | 
2 | CN1CCC/C1=C/C=C1\SC(=S)NC1=O | 7.5 µM (active) | 
3 | O=C(Cn1cnc2c(nnn2Cc2ccccc2)c1=O)Nc1ccc2c(c1)OCCO2 | inactive | 
4 | Cc1ccc(C2=NOC(=O)/C2=C\c2ccccc2)cc1 | inactive | 
5 | COc1ccc(N(CC(=O)NCCc2cccc(C)c2)S(=O)(=O)c2c(C)noc2C)cc1 | inactive | 
6 | CCOC(=O)C1(Cc2ccccc2)CCN(Cc2cnn(C(C)C)c2)CC1 | 26.4 µM (active) | 
7 | Cc1cc(C)c(S(=O)(=O)Nc2ccc(O)cc2)cc1C | 12.1 µM (active) | 
8 | Cc1cc(-c2nnc(SCc3ccccn3)o2)no1 | inactive | 
9 | CCCC1Nc2ccc(C(=O)O)cc2C2C=CCC12 (stereo not drawn) | inactive | 
10 | Cc1cccc(/C(N)=N/OC(=O)N2c3ccccc3Sc3ccccc32)c1 | 79.6 µM (active) | 
11 | COc1cc(/C=N/NC(=O)c2nc(C)cc(C)n2)ccc1O | 2.74 µM (active) | 
12 | Cc1nc2ccc(N=NN(C)C)cc2[nH]1 | inactive | 
13 | Cc1ccc(C)c(S(=O)(=O)N2CCCCC2CCNC(=O)C(=O)NCc2ccco2)c1 (stereo not drawn) | inactive | 
14 | COc1cc(-c2nc3cnccn3c2Nc2ccccc2)ccc1O | 2.57 µM (active) | 
15 | COc1cc(/C=N/NC(=O)C(=O)NCc2ccco2)ccc1O | 5.14 µM (active) | 
16 | COC(=O)/C=C1/N/C(=N\c2nc(C)cc(C)n2)N(c2ccc(Cl)cc2)C1=O | inactive | 
17 | Cn1c(CCN2CCCCCC2)nc2cc(NC(=O)Nc3ccccc3)ccc21 | inactive | 
18 | O=C(CCN1C(=O)c2ccccc2S1(=O)=O)NCc1ccco1 | inactive | 
19 | CC1(C)Cc2c(C#N)c(N3CCCC3)nc(-c3ccco3)c2CO1 | inactive | 
20 | O=c1oc2c3c4c(cc2s1)CCCN4CCC3 | inactive | 
21 | Cc1cc(NC(=O)c2noc3c2CCCCC3)no1 | inactive | 
22 | COc1cc(/C=C2/C(C)=C(C#N)c3nc(N)c(C#N)c(C)c32)ccc1OCC(=O)O | inactive | 
23 | O=C1NC(=Nc2ccc(O)cc2)S/C1=C/c1ccco1 | 5.16 µM (active) | 

Row | SMILES | IC50 | inhibition
24 | O=[N+]([O-])c1cc(Cc2ccccc2)cc(C=Nc2ccc(N3CCOCC3)cc2)c1O | 3.16 µM (active) | 
25 | Cc1nc(Cl)cc(N/N=C/c2ccc(O)cc2)n1 | 4.8 µM (active) | 
26 | O=C(O)C(c1ccccc1)N1C(=O)/C(=C\c2ccc(O)c(O)c2)SC1=S (stereo not drawn) | 8.33 µM (active) | 
27 | CCOC(=O)c1c(NC(=O)/C=C/C(=O)O)sc(C)c1-c1ccc(Cl)cc1 | inactive | 
28 | CCOc1ccccc1N1CSC2=C(C#N)C(c3c(OC)ccc4ccccc34)CC(=O)N2C1 (stereo not drawn) | 81.2 µM (active) | 
29 | O=[N+]([O-])c1c(Nc2ccc(O)cc2)cc(Cl)c2nonc12 | 26.9 µM (active) | 
30 | Cc1ccc(NC(=O)CN2C(=O)N/C(=C\c3cccn3-c3cccc(C(=O)O)c3)C2=O)cc1 | inactive | 
31 | CN(C)c1ccc(NC(=O)CC2NCCNC2=O)cc1 (stereo not drawn) | 4.71 µM (active) | 
32 | O=c1c2ccccc2nc(COc2ccccc2)n1/N=C/c1ccc(O)c(O)c1 | 12.1 µM (active) | 
33 | NC(=S)N=Nc1ccc(NN=C(N)N)cc1 | 6.85 µM (active) | 
34 | COc1cc(CNc2ccc3c(c2)OCCO3)ccc1OCC(N)=O | 3.27 µM (active) | 
35 | O=C(CCn1c(=O)oc2cc(Cl)ccc21)Nc1ccc(O)cc1 | 3.84 µM (active) | 
36 | Cn1cccc1/C=N/N1CCN(c2ccccn2)CC1 | 7.28 µM (active) | 
37 | Oc1ccc2c(c1)C1CCCC1(N1CCOCC1)O2 (stereo not drawn) | inactive | 
38 | N#Cc1c(Nc2ccccc2Cl)s[nH]c1=O | inactive | 
39 | O=S(=O)(Nc1cc(Sc2cccc3cccnc23)c(O)c2ccccc12)c1ccc(F)cc1 | inactive | 
40 | CCCSC1=N/C(=C\C=C\c2ccco2)C(=O)S1 | inactive | 
41 | CCCOc1ccc(Cc2nn3c(=O)/c(=C/c4ccco4)sc3nc2=O)cc1 | inactive | 
42 | CCOC(=O)c1c(N)ssc1=S |  | 20.8% [at 12.5 µM]
43 | CCOC(=O)NC(=O)C(=CNc1cccc(C)c1)C(=O)NC(=O)OCC | inactive | 
44 | COc1ccc(S(=O)(=O)N2CCC(NC(=O)c3ccccc3)CC2)cc1 | inactive | 
45 | O=C(CCCN1C(=O)/C(=C\c2ccco2)SC1=S)Nc1ccc(O)cc1C(=O)O | inactive | 
46 | O=c1[nH]c(=S)[nH]c2c1C(c1ccc(Br)cc1)c1c([nH]c(=S)[nH]c1=O)O2 | inactive | 

Row | SMILES | IC50 | inhibition
47 | COC(=O)c1[nH]c2ccc(Br)cc2c1NC(=O)Oc1ccccc1 | inactive | 
48 | O=C(O)CN1C(=O)/C(=C\c2cc([N+](=O)[O-])ccc2OCc2ccccc2Cl)SC1=S | inactive | 
49 | Cc1cc2cc3c(N)[nH]nc3nc2cc1C | 6.68 µM (active) | 
50 | O=[N+]([O-])c1cccc(S(=O)(=O)N/N=C/c2ccc(O)cc2)c1 | 5.86 µM (active) | 
51 | O=c1c2c(-c3ccco3)csc2nc(SCc2cn3cccnc3n2)n1-c1ccccc1 | inactive | 
52 | CS(=O)(=O)N1CCc2cc(C(=O)Nc3ccc(O)cc3)ccc21 | 7.2 µM (active) | 
53 | CCn1c2ccccc2c2cc(NC(=O)CSc3nnc(C4CC4)n3Cc3ccco3)ccc21 | inactive | 
54 | O=c1cc(CSc2ccc(Cl)cc2)[nH]c2[nH]n(-c3ccccc3)c(=O)c12 | 16.2 µM (active) | 
55 | C/C(CC(=O)Nc1ccc2ccccc2c1)=N\NC(=O)c1ccc(O)c(O)c1 | 5.4 µM (active) | 
56 | CCCCOC(=O)c1ccc(NC(=O)CSc2nnnn2C)cc1 | inactive | 
57 | Cc1coc2c(O)cc3c(c12)OC1(N2CCCCC2)C(=O)NCCCC31 (stereo not drawn) | inactive | 
58 | C[N+]1(CCCCSc2ccc(O)cc2)CCCCC1 | 4.59 µM (active) | 
59 | O=C(O)CC1(Cc2nc(-c3cccs3)no2)CCCC1 | inactive | 
60 | COc1cc(/C=N/Nc2ccnc(=O)[nH]2)ccc1O | 5.01 µM (active) | 
61 | CC1(OC(=O)C2CCCC2)C(=O)C=C2C=C(c3ccsc3)N(Cc3ccco3)C=C2C1=O (stereo not drawn) | inactive | 
62 | C=C1C(=O)O[C@@H]2[C@H]3O[C@]3(C)CC/C=C(\C)CC[C@@H]12 | inactive | 
63 | Cc1ccc(N(C=NC#N)CC(=O)N2CCN(c3ccccc3)CC2)cc1 | inactive | 
64 | O=C1COc2ccc(C(=O)COC(=O)/C=C/c3ccc(Br)o3)cc2N1 | inactive | 
65 | O=C(O)CC1S/C(=N/N=C/C2CC=CCC2)NC1=O (stereo not drawn) | inactive | 
66 | COc1ccc2c(c1)c(C(=O)N/N=C/c1ccc(O)c(O)c1)c(C)n2C | 14.6 µM (active) | 
67 | O=C1CC(c2ccc(O)c(O)c2)Oc2c1ccc(O)c2O (stereo not drawn) | 13.6 µM (active) | 
68 | O=[N+]([O-])c1cc([N+](=O)[O-])c2cccnc2c1Oc1ccccc1O | 21.8 µM (active) | 
